# Records with an inconclusive call do not appear. Calls of active or inactive are those of the source. The call rests on the fitted dose curve.
# Experiment: qHTS assay to identify small molecule agonists of the endoplasmic reticulum stress response signaling pathway - cell viability counter screen (AID 1159517); further: nearly all actives have a fitted effect of over 50% in size
# Settings: ESRE-bla HeLa viability, CellTiter-Glo luminescence, 5 h; series mostly up to 61 µM; activity change, negative = cytotoxicity: at the top concentration
# From the text: U.S. Tox21 Program National Center for Advancing Translational Sciences [NCATS] NIH Chemical Genomics Center [NCGC] U.S. Environmental Protection Agency [EPA] National Institutes of Environmental Health Sciences [NIEHS] National Toxicology Program [NTP] U.S. Food and Drug Administration [FDA] Tox21 Assay Overview: Endoplasmic Reticulum (ER) plays an important role in cellular signaling, protein folding/maturation, stress response, lipid biosynthesis, calcium storage and release etc. Under stress conditions, proteins in ER misfold or unfold, and leading to the expression of ER stress responsive genes. ER stress has been associated with a variety of pathophysiological conditions such as cancer, inflammation, neurodegenerative diseases, diabetes, ischemic heart disease etc. To identify the compounds that induce ER stress response, an ER stress reporter cell line, CellSensor ESRE-bla HeLa (Life Technologies, Carlsbad, CA) containing a beta-lactamase reporter gene under control of the Endoplasmic reticulum Stress Response Element (ESRE) was used to screen Tox21 10K compound library. The cytotoxicity of the Tox21 compound library against the ESRE-bla HeLa cell line was tested in parallel by measuring cell viability using the CellTiter-Glo assay in the same wells.
# Tox21 Assay Protocol Summary: ESRE-bla HeLa cells were dispensed at 1,500 cells/6 uL of assay medium per well into black wall/clear-bottom 1536-well plates using a Multidrop Combi (ThermoFisher Scientific, Waltham, MA) dispenser. After the assay plates were incubated at 37 C and 5% CO2 for an overnight, 23 nL of compounds dissolved in DMSO, positive controls or DMSO only was transferred to the assay plate by a Pintool station (Kalypsys, San Diego, CA). The assay plates were incubated at 37 C and 5% CO2 for 5 hr. One uL of LiveBLAzer B/G FRET substrate (Life Technologies) was added using a FRD (Flying Reagent Dispenser, Aurora Discovery, San Diego, CA) and the plates were incubated at room temperature for 2 hr. Fluorescence intensity (405 nm excitation, 460 nm and 530 nm emissions) was measured using an Envision plate reader (PerkinElmer, Shelton, CT). For cytotoxicity, 4 ul/well of CellTiter-Glo reagent was added into the assay plates using an FRD. After 30 min incubation at room temperature, the luminescence intensity was measured using a ViewLux plate reader (PerkinElmer).
# On the % scale 0 is the no-effect control and ±100 the full control effect.
row,Structure (SMILES),"activity change, negative = cytotoxicity"
1,CC(C)c1ccc2oc3nc(N)c(C(=O)O)cc3c(=O)c2c1,-20.4% (inactive)
2,CC(C)(C)N(CCO)CCO,2.53% [at 78.8 µM] (inactive)
3,CCCCCCCCC=O,-1.98% (inactive)
4,C[C@H](O)C(=O)Nc1c(I)c(C(=O)NC(CO)CO)c(I)c(C(=O)NC(CO)CO)c1I,-17.3% (inactive)
5,C1C2OC2C2C1C1CC2C2OC12 (stereo not given),10.3% [at 78.8 µM] (inactive)
6,Cn1cnc2c(=O)[nH]c(N)nc21,14.4% (inactive)
7,CC(C)(O)C(=O)c1ccc(OCCO)cc1,10.4% (inactive)
8,c1ccc(CCCc2ccccn2)cc1,17.5% (inactive)
9,O=Cc1ccccc1[N+](=O)[O-],2.06% (inactive)
10,C=CCOCC(O)CS(=O)(=O)O (stereo not given),1.42% [at 78.8 µM] (inactive)
11,CC(C)c1cccc(O)c1,4.96% [at 78.8 µM] (inactive)
12,COc1ccc2cc(C=O)ccc2c1,5.65% (inactive)
13,C=CCOc1nc(OCC=C)nc(OCC=C)n1,0.657% (inactive)
14,CCCCCN(CCCCC)C(=O)C(CCC(=O)O)NC(=O)c1ccc(Cl)c(Cl)c1 (stereo not given),12.9% (inactive)
15,Cc1nc(-c2ccc(OCC(C)C)c(C#N)c2)sc1C(=O)O,4.54% (inactive)
16,CCCc1ccc(N)cc1,7.6% (inactive)
17,C(=C(c1ccccc1)c1ccccc1)c1ccccc1,-13.6% (inactive)
18,CCN1CCCC(OC(=O)C(c2ccccc2)c2ccccc2)C1 (stereo not given),10.3% (inactive)
19,CC(=O)CCc1ccc(O)cc1,2.5% (inactive)
20,CSc1nc(NC2CC2)nc(NC(C)(C)C)n1,3.62% (inactive)

row,Structure (SMILES),"activity change, negative = cytotoxicity"
1,CC(CCO)CCCC(C)(C)O (stereo not given),-2.65% (inactive)
2,CCC(C)OC(=O)N1CCCCC1CCO (stereo not given),-10.1% (inactive)
3,CO[Si](CCCNCCC[Si](OC)(OC)OC)(OC)OC,-2.84% (inactive)
4,CC/C=C\CCCCO,5.67% (inactive)
5,CC(=O)OC(C)(C)C,5.34% (inactive)
6,NS(=O)(=O)c1cc2c(cc1Cl)NC(CSCc1ccccc1)=NS2(=O)=O,-1.55% (inactive)
7,Nc1ccc2cc(S(=O)(=O)O)ccc2c1,9.15% (inactive)
8,CN(C)CCn1nnnc1SCC1=C(C(=O)O)N2C(=O)[C@@H](NC(=O)Cc3csc(N)n3)[C@H]2SC1,-0.655% (inactive)
9,COC(=O)[C@H]1[C@H]2C[C@@H]3c4[nH]c5cc(OC)ccc5c4CCN3C[C@H]2C[C@@H](OC(=O)COc2ccc(OC)cc2)[C@@H]1OC,5.25% (inactive)
10,CCCCCCCCCCCCI,-2.04% [at 78.8 µM] (inactive)
11,O=S(=O)(c1cccc2cnccc12)N1CCCNCC1,0.706% (inactive)
12,O=C1CC2(CCCC2)CC(=O)N1,-2.32% (inactive)
13,CCCCCCCCN(C)CCCCCCCC,0.421% [at 78.8 µM] (inactive)
14,CCc1cc(S(=O)(=O)O)c2cc(C(C)C)cccc1-2,-0.105% (inactive)
15,OCCN1C[C@H](O)[C@@H](O)[C@H](O)[C@H]1CO,2.84% (inactive)
16,C/C=C1\C(=O)C[C@H]2[C@@H]3CCC4=CC(=O)CC[C@]4(C)[C@H]3CC[C@]12C,3.69% (inactive)
17,O=C(CCOCCOCCOCCOCCC(=O)Nc1c(I)cc(I)c(C(=O)O)c1I)Nc1c(I)cc(I)c(C(=O)O)c1I,-4.04% (inactive)
18,C#CC(C)(O)CC(C)C (stereo not given),-5.66% (inactive)
19,C#CC(O)C(CC)CCCC (stereo not given),0.566% (inactive)
20,COC(=O)CCCCCCCCC(=O)OC,10.5% [at 78.8 µM] (inactive)

# From PubChem BioAssay (Tox21)
